# Only a selection was taken, and the strongest signals are over-represented in it overall.
# B1: DETC sTCR (Mus musculus) (protein)
# chain: LDVYLEPVAKTFTVVAGDPASFYCTVTGGDMKNYHMSWYKKNGTNALFLVYKLNSNSTDGGKSNLKGKINISKNQFILDIQKATMKDAGTYYCGSDIGGSSWDTRQMFFGTGIELFVEPKSQPPAKPSVFIMKNGTNVACLVKDFYPKEVTISLRSSKKIVEFDPAIVISPSGKYSAVKLGQYGDSNSVTCSVQHNSETVHSTDFEPYANSFNNEKLPEPENDTQISEPCSSADLVPRGSTTAPSAQLKKKLQALKKKNAQLKWKLQALKKKLAQHHHHHHDSWISQDQLSFTRRPNKTVHISCKLSGVPLHNTIVHWYQLKEGEPLRRIFYGSVKTYKQDKSHSRLEIDEKDDGTFYLIINNVVTSDEATYYCACWDSSGFHKVFAEGTKLIVIPSDKRLDADISPKPTIFLPSVAETNLHKTGTYLCLLEKFFPDVIRVYWKEKDGNTILDSQEGDTLKTNDTYMKFSWLTVPERAMGKEHRCIVKHENNKGGADQEIFFPSIKKVAVSTKPTTCSSADLVPRGSTTAPSAQLEKELQALEKENAQLEWELQALEKELAQLNDIFEAQKIEW
# B2: HHL-1 (Homo sapiens), P07306 (protein)
# chain: TKEYQDLQHLDNEESDHHQLRKGPPPPQPLLQRLCSGPRLLLLSLGLSLLLLVVVCVIGSQNSQLQEELRGLRETFSNFTASTEAQVKGLSTQGGNVGRKMKSLESQLEKQQKDLSEDHSSLLLHVKQFVSDLRSLSCQMAALQGNGSERTCCPVNWVEHERSCYWFSRSGKAWADADNYCRLEDAHLVVVTSWEEQKFVQHHIGPVNTWMGLHDQNGPWKWVDGTDYETGFKNWRPEQPDDWYGHGLGGGEDCAHFTDDGRWNDDVCQRPYRWVCETELDKASQEPPLL
# Legend:
# Test in all cases: glycan array binding signal (z-score within array); higher = stronger binding
# Settings in all cases: glycan notation: IUPAC condensed, linker removed
# [1] = target: Fuc(a1-2)Gal(b1-3)GlcNAc(b1-3)[Gal(b1-4)[Fuc(a1-3)]GlcNAc(b1-6)]Gal(b1-4)Glc
# Procedure, shortened: (§1)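 The Consortium for Functional Glycomics database supplied 3228 glycan arrays, of which those lacking an available protein sequence were dropped. The binding signal, a within-array Z-score, was averaged across arrays of the same protein sequence and across linkers. Negative scores can be read as non-binding.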
# [2] = target: Fuc(a1-2)Gal6S(b1-4)GlcNAc
# Procedure, shortened: as §1
# [3] = target: Fuc(a1-2)[Gal(a1-3)]Gal
# Procedure, shortened: as §1
# [4] = target: Fuc(a1-2)[Gal(a1-3)]Gal(b1-3)GlcNAc
# Procedure, shortened: as §1
# [5] = target: Fuc(a1-3)[Gal(b1-4)]GlcNAc(b1-2)Man(a1-3)[Fuc(a1-3)[Gal(b1-4)]GlcNAc(b1-2)Man(a1-6)]Man(b1-4)GlcNAc(b1-4)GlcNAc
# Procedure, shortened: as §1
# [6] = target: Fuc(a1-3)[Gal(b1-4)]GlcNAc(b1-3)Gal(b1-3)[Fuc(a1-4)]GlcNAc
# Procedure, shortened: as §1
# [7] = target: Gal(b1-2)Gal
# Procedure, shortened: as §1
# [8] = target: Gal(b1-4)GlcNAc(b1-2)Man(a1-6)[Man(a1-3)]Man(b1-4)GlcNAc(b1-4)GlcNAc
# Procedure, shortened: as §1
# [9] = target: Gal(b1-4)GlcNAc(b1-3)Gal(b1-4)Glc
# Procedure, shortened: as §1
# [10] = target: Gal3S(b1-4)GlcNAc
# Procedure, shortened: as §1
# [11] = target: Gal3S6S(b1-4)GlcNAc
# Procedure, shortened: as §1
# [12] = target: GalNAc(a1-3)Gal
# Procedure, shortened: as §1
# [13] = target: GlcNAc(a1-4)Gal(b1-4)GalNAc
# Procedure, shortened: as §1
# [14] = target: GlcNAc(a1-4)Gal(b1-4)GlcNAc(b1-3)Gal(b1-4)[Fuc(a1-3)]GlcNAc(b1-3)Gal(b1-4)[Fuc(a1-3)]GlcNAc
# Procedure, shortened: as §1
# [15] = target: GlcNAc(b1-3)Gal(b1-4)GlcNAc
# Procedure, shortened: as §1
# [16] = target: GlcNAc(b1-3)Man
# Procedure, shortened: as §1
# [17] = target: Man(a1-2)Man(a1-2)Man(a1-6)[Man(a1-3)]Man
# Procedure, shortened: as §1
# [18] = target: Man(a1-2)Man(a1-3)Man
# Procedure, shortened: as §1
# [19] = target: Neu5Ac(a2-3)Gal(b1-3)GalNAc6S
# Procedure, shortened: as §1
# [20] = target: Neu5Ac(a2-3)Gal(b1-4)GlcNAc(b1-3)Gal(b1-4)GlcNAc(b1-3)Gal(b1-4)GlcNAc
# Procedure, shortened: as §1
# [21] = target: Neu5Ac(a2-6)GlcNAc(b1-4)GlcNAc(b1-4)GlcNAc
# Procedure, shortened: as §1
# [22] = target: Neu5Ac9Ac(a2-3)Gal(b1-4)GlcNAc
# Procedure, shortened: as §1
# [23] = target: Neu5Gc(a2-3)Gal(b1-3)GlcNAc
# Procedure, shortened: as §1
# [24] = target: Fuc(a1-2)Gal(b1-4)GlcNAc(b1-2)Man(a1-3)[Fuc(a1-2)Gal(b1-4)GlcNAc(b1-2)Man(a1-6)]Man(b1-4)GlcNAc(b1-4)GlcNAc
# Procedure, shortened: as §1
# [25] = target: Fuc(a1-2)[GalNAc(a1-3)]Gal(b1-4)GlcNAc(b1-3)Gal(b1-4)GlcNAc(b1-3)Gal(b1-4)GlcNAc
# Procedure, shortened: as §1
# [26] = target: Fuc(a1-2)[GalNAc(a1-4)]Gal(b1-4)GlcNAc
# Procedure, shortened: as §1
# [27] = target: Gal(a1-2)Gal
# Procedure, shortened: as §1
# [28] = target: Gal(a1-3)[Gal(a1-4)]Gal(b1-4)GlcNAc
# Procedure, shortened: as §1
# [29] = target: Gal(a1-4)Gal(b1-4)GlcNAc
# Procedure, shortened: as §1
# [30] = target: Gal(b1-4)GlcNAc(b1-6)Gal(b1-4)GlcNAc(b1-6)GalNAc
# Procedure, shortened: as §1
# [31] = target: Gal(b1-4)GlcNAc(b1-6)GalNAc
# Procedure, shortened: as §1
# [32] = target: Gal3S6S(b1-4)GlcNAc6S
# Procedure, shortened: as §1
# [33] = target: GalNAc(b1-3)Gal
# Procedure, shortened: as §1
# [34] = target: GalNAc(b1-3)Gal(a1-4)Gal(b1-4)GlcNAc
# Procedure, shortened: as §1
# [35] = target: GalNAc(b1-3)Gal(a1-4)Gal(b1-4)GlcNAc(b1-3)Gal(b1-4)Glc
# Procedure, shortened: as §1
# [36] = target: GlcNAc(a1-4)Gal(b1-4)GlcNAc(b1-3)Gal(b1-4)Glc
# Procedure, shortened: as §1
# [37] = target: GlcNAc(b1-6)GalNAc
# Procedure, shortened: as §1
# [38] = target: Kdn(a2-3)Gal(b1-3)GlcNAc
# Procedure, shortened: as §1
# [39] = target: Kdn(a2-3)Gal(b1-4)GlcNAc
# Procedure, shortened: as §1
# [40] = target: Man(a1-3)[Man(a1-6)]Man
# Procedure, shortened: as §1
# [41] = target: Man(a1-3)[Man(a1-6)]Man(a1-6)[Man(a1-2)Man(a1-3)]Man(b1-4)GlcNAc(b1-4)GlcNAc
# Procedure, shortened: as §1
# [42] = target: Neu5Ac(a2-3)Gal(b1-3)GalNAc
# Procedure, shortened: as §1
# [43] = target: Neu5Ac(a2-3)Gal(b1-3)GalNAc(b1-3)Gal(b1-4)GlcNAc
# Procedure, shortened: as §1
# [44] = target: Neu5Ac(a2-3)Gal(b1-3)[Neu5Ac(a2-3)Gal(b1-4)]GlcNAc
# Procedure, shortened: as §1
# [45] = target: Neu5Ac(a2-3)GalNAc
# Procedure, shortened: as §1
# [46] = target: Neu5Ac(a2-6)GlcNAc(b1-4)GlcNAc
# Procedure, shortened: as §1
# [47] = target: Neu5Ac(b2-6)Gal(b1-4)GlcNAc
# Procedure, shortened: as §1
# [48] = target: Neu5Ac(b2-6)GalNAc
# Procedure, shortened: as §1
# [49] = target: Neu5Gc(a2-3)Gal(b1-4)[Fuc(a1-3)]GlcNAc
# Procedure, shortened: as §1
# [50] = target: Neu5Gc(a2-6)GalNAc
# Procedure, shortened: as §1
binder,measurement,setting,value
B1,glycan array binding signal (z-score),[1],-0.448
same,glycan array binding signal (z-score),[2],2.96
same,glycan array binding signal (z-score),[3],0.343
same,glycan array binding signal (z-score),[4],-0.572
same,glycan array binding signal (z-score),[5],-0.52
same,glycan array binding signal (z-score),[6],-0.531
same,glycan array binding signal (z-score),[7],-0.101
same,glycan array binding signal (z-score),[8],6.38
same,glycan array binding signal (z-score),[9],-0.495
same,glycan array binding signal (z-score),[10],2.74
same,glycan array binding signal (z-score),[11],-0.25
same,glycan array binding signal (z-score),[12],-0.71
same,glycan array binding signal (z-score),[13],3.96
same,glycan array binding signal (z-score),[14],5.91
same,glycan array binding signal (z-score),[15],-0.215
same,glycan array binding signal (z-score),[16],-0.035
same,glycan array binding signal (z-score),[17],0.993
same,glycan array binding signal (z-score),[18],-0.043
same,glycan array binding signal (z-score),[19],1.09
same,glycan array binding signal (z-score),[20],-0.518
same,glycan array binding signal (z-score),[21],5.83
same,glycan array binding signal (z-score),[22],0.262
same,glycan array binding signal (z-score),[23],-0.599
B2,glycan array binding signal (z-score),[1],0.628
same,glycan array binding signal (z-score),[24],-0.533
same,glycan array binding signal (z-score),[25],-0.3
same,glycan array binding signal (z-score),[26],7.69
same,glycan array binding signal (z-score),[27],0.419
same,glycan array binding signal (z-score),[28],0.667
same,glycan array binding signal (z-score),[29],-0.54
same,glycan array binding signal (z-score),[30],0.262
same,glycan array binding signal (z-score),[31],4.51
same,glycan array binding signal (z-score),[32],0.503
same,glycan array binding signal (z-score),[33],4.09
same,glycan array binding signal (z-score),[34],5.53
same,glycan array binding signal (z-score),[35],5.52
same,glycan array binding signal (z-score),[36],-0.538
same,glycan array binding signal (z-score),[37],7.59
same,glycan array binding signal (z-score),[38],-0.538
same,glycan array binding signal (z-score),[39],0.051
same,glycan array binding signal (z-score),[40],-0.472
same,glycan array binding signal (z-score),[41],-0.485
same,glycan array binding signal (z-score),[42],0.366
same,glycan array binding signal (z-score),[43],-0.541
same,glycan array binding signal (z-score),[44],-0.548
same,glycan array binding signal (z-score),[45],-0.482
same,glycan array binding signal (z-score),[46],0.387
same,glycan array binding signal (z-score),[47],-0.409
same,glycan array binding signal (z-score),[48],-0.515
same,glycan array binding signal (z-score),[49],0.159
same,glycan array binding signal (z-score),[50],-0.536

# Reference: the supplement of paper PMC8728848
